Assay results from PubChem BioAssay (NCI).
About 79,000 compounds went through this panel and 15% of them were active in at least one assay; those are over-represented in the sample as a whole. Activity calls are given as the source filed them. No stated cut-off is given here; in the data, active means growth inhibition above about 70%; inactive means the rest.

How the values were obtained:
[1] = NCI Yeast Anticancer Drug Screen. Data for the rad52 strain (AID 147);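 further: 0% = growth of vehicle-treated control cultures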; conditions: S. cerevisiae rad52 mutant growth inhibition, stronger effect = higher value
Procedure, shortened: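 DNA repair-defective yeast; compound exposure; growth scored against vehicle controls.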

[2] = NCI Yeast Anticancer Drug Screen. Data for the wt1 strain (AID 149);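 further: 0% = growth of vehicle-treated wt1 cultures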; conditions: S. cerevisiae wt1 strain (SPY 50644) growth inhibition, stronger effect = higher value
Procedure, shortened: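 Measured: growth of wt1 yeast under compound versus vehicle treatment, reported as inhibition.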

[3] = NCI Yeast Anticancer Drug Screen. Data for the mgt1 strain (AID 153); conditions: S. cerevisiae mgt1 mutant growth inhibition, stronger effect = higher value
Procedure, shortened: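 Growth inhibition relative to vehicle controls was scored for the mgt1 yeast strain after compound exposure.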

[4] = NCI Yeast Anticancer Drug Screen. Data for the rad50 strain (AID 155);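 further: 0% = growth of vehicle-only cultures of the same strain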; conditions: S. cerevisiae rad50 strain growth inhibition, stronger effect = higher value
Procedure, shortened: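 Growth of the mutant yeast was measured after compound exposure and referenced to vehicle-treated cultures.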

[5] = NCI Yeast Anticancer Drug Screen. Data for the mec2-1 strain (AID 157); conditions: S. cerevisiae mec2-1 strain, stronger effect = higher value
Procedure, shortened: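 Growth inhibition is read against vehicle-treated controls after compound exposure of the mec2-1 yeast strain, which is defective in DNA damage repair or cell cycle control.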

[6] = NCI Yeast Anticancer Drug Screen. Data for the rad14 strain (AID 159);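 further: 0% = growth of vehicle-treated control cultures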; conditions: S. cerevisiae rad14 strain growth inhibition, stronger effect = higher value
Procedure, shortened: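 Here, inhibition of yeast growth was measured after compound exposure, using a strain with a genetic defect in DNA damage repair and vehicle-treated cultures as the reference.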

[7] = NCI Yeast Anticancer Drug Screen. Data for the sgs1 mgt1 strain (AID 161);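 further: 0% = growth of cultures given vehicle only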; conditions: S. cerevisiae sgs1 mgt1 strain, stronger effect = higher value
Procedure, shortened: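 Growth of a repair-deficient yeast mutant was monitored after compound treatment and expressed as inhibition relative to vehicle-treated cultures.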

[8] = NCI Yeast Anticancer Drug Screen. Data for the CLN2oe strain (AID 163);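 further: 0% = growth of vehicle-only control cultures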; conditions: S. cerevisiae CLN2oe strain, stronger effect = higher value
Procedure, shortened: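 Compound-treated yeast; growth vs vehicle ctrl = % inhibition. Genetically altered strain (cell-cycle control).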

[9] = NCI Yeast Anticancer Drug Screen. Data for the cln2 rad14 strain (AID 165);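 further: 0% = growth equal to vehicle treated cultures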; conditions: S. cerevisiae cln2 rad14 strain, stronger effect = higher value
Procedure, shortened: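 Growth inhibition, relative to vehicle-treated controls, is the read-out. The test organism is a yeast strain with defined genetic alterations, cln2 rad14.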

[10] = NCI Yeast Anticancer Drug Screen. Data for the bub3 strain (AID 167); conditions: S. cerevisiae bub3 mutant strain, stronger effect = higher value
Procedure, shortened: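 Whole-cell yeast assay. The mutant strain was incubated with compounds, and growth inhibition was determined by comparison with vehicle-treated cells.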

[11] = NCI Yeast Anticancer Drug Screen. Data for the wt2 strain (AID 169);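 further: 0% = growth of vehicle-treated yeast cultures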; conditions: S. cerevisiae wt2 strain growth inhibition, stronger effect = higher value
Procedure, shortened: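 Compound exposure of yeast; growth compared with vehicle controls; inhibition reported.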

[12] = NCI Yeast Anticancer Drug Screen. Data for the mlh1 strain (AID 171);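 further: 0% = growth of vehicle-treated control cultures of the same strain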; conditions: S. cerevisiae mlh1 strain growth inhibition, stronger effect = higher value
Procedure, shortened: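 Compounds are applied to a genetically altered yeast strain, and its growth is compared with that of vehicle-treated cultures to give percent inhibition.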

[13] = NCI Yeast Anticancer Drug Screen. Data for the sgs1 strain (AID 173);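 further: 0% = growth of vehicle-only control cultures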; conditions: S. cerevisiae sgs1 mutant, stronger effect = higher value
Procedure, shortened: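 Compounds applied to genetically altered yeast; growth compared with vehicle-treated cultures to give % inhibition.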

[14] = NCI Yeast Anticancer Drug Screen. Data for the mlh1 rad18 strain (AID 175); conditions: S. cerevisiae mlh1 rad18 strain growth inhibition, stronger effect = higher value
Procedure, shortened: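 Cells of a genetically altered yeast strain, deficient in DNA damage repair, were treated with compound. Their growth was then compared with that of vehicle-treated cultures to give inhibition.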

[15] = NCI Yeast Anticancer Drug Screen. Data for the rad18 strain (AID 177); conditions: S. cerevisiae rad18 mutant growth inhibition, stronger effect = higher value
Procedure, shortened: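 Compounds are applied to a repair-deficient yeast strain, and growth is compared with that of vehicle-treated cultures to give percent inhibition.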

[16] = at 5.0 µM (retest, dose inferred, filed as 0.5)
[17] = at 50.0 µM (retest, dose inferred, filed as 5.0)

Measured: growth inhibition

CCCCCCCCCCCCCCCCCCN(C)C(COC)COP(=O)([O-])OCC[N+](C)(C)C (stereo not drawn)
inactive: [1]; at 1.2 µM -58% | [1]; at 3.7 µM -67% | [2]; at 1.2 µM -34% | [2]; at 3.7 µM -56% | [3]; at 1.2 µM 14% | [3]; at 3.7 µM 8% | [4]; at 1.2 µM -24% | [4]; at 3.7 µM -11% | [4]; [16] 1% | [5]; at 1.2 µM -48% | [5]; at 3.7 µM -46% | [5]; [16] 12% | [5]; at 50.0 µM 23.9% | [6]; at 1.2 µM -69% | [6]; at 3.7 µM -78% | [7]; [16] 3% | [7]; [17] 2% | [8]; at 1.2 µM -39% | [8]; at 3.7 µM -44% | [9]; [16] 13% | [9]; [17] -70% | [9]; at 50.0 µM 8.85% | [10]; at 1.2 µM -23% | [10]; at 3.7 µM -40% | [10]; [16] 14% | [10]; [17] 10% | [11]; at 1.2 µM -41% | [11]; at 3.7 µM -55% | [12]; at 1.2 µM -34% | [12]; at 3.7 µM -54% | [13]; at 1.2 µM -64% | [13]; at 3.7 µM -64% | [14]; [16] 16% | [14]; at 50.0 µM 50% | [15]; at 1.2 µM -64% | [15]; at 3.7 µM -24%
active: [1]; at 11.0 µM 95% | [1]; at 33.0 µM 97% | [1]; at 100.0 µM 97% | [2]; at 11.0 µM 98% | [2]; at 33.0 µM 99% | [2]; at 100.0 µM 98% | [3]; at 11.0 µM 98% | [3]; at 33.0 µM 99% | [3]; at 100.0 µM 98% | [4]; at 11.0 µM 97% | [4]; at 33.0 µM 98% | [4]; [17] 98% | [4]; at 50.0 µM 73.6% | [4]; at 100.0 µM 98% | [5]; at 11.0 µM 97% | [5]; at 33.0 µM 98% | [5]; [17] 99% | [5]; at 100.0 µM 98% | [6]; at 11.0 µM 96% | [6]; at 33.0 µM 98% | [6]; at 100.0 µM 97% | [7]; at 50.0 µM 85.8% | [8]; at 11.0 µM 97% | [8]; at 33.0 µM 98% | [8]; at 100.0 µM 98% | [10]; at 11.0 µM 98% | [10]; at 33.0 µM 98% | [10]; at 50.0 µM 85.2% | [10]; at 100.0 µM 98% | [11]; at 11.0 µM 97% | [11]; at 33.0 µM 98% | [11]; at 100.0 µM 98% | [12]; at 11.0 µM 97% | [12]; at 33.0 µM 98% | [12]; at 100.0 µM 98% | [13]; at 11.0 µM 97% | [13]; at 33.0 µM 98% | [13]; at 100.0 µM 98% | [14]; [17] 98% | [15]; at 11.0 µM 97% | [15]; at 33.0 µM 98% | [15]; at 100.0 µM 98%
